Source: PubChem BioAssay AID1159580 (chemical genetic matrix, 2015)
The whole screen tested about 5,500 compounds, of which about 2,000 (36%) were called active. Not shown: some 18% with an inconclusive outcome. Rule as the data show it: active = normalized growth mostly below about 0.91 (no sharp cut-off); inconclusive = no clear call, values can overlap the other calls; inactive = mostly above about 0.92. Some of the results follow.

Assay: chemical genetic growth profiling, strain panel (AID 1159580);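 also: tested at 20 µM; growth read once vehicle control cultures reached saturation at 30 °C; 1 = growth at the plate median or of vehicle wells; lower values mean less growth of the strain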
Conditions: growth OD

Measured: normalized growth

NC(=O)c1ncn([C@@H]2O[C@H](CO)[C@@H](O)[C@H]2O)c1O
inactive: S. cerevisiae deletion strains, locus YAL013W, strain DEP1, stronger effect = lower value 1 | S. cerevisiae deletion strains, locus YBR021W, strain FUR4, stronger effect = lower value 1.02 | S. cerevisiae deletion strains, locus YBR229C, strain ROT2, stronger effect = lower value 1.01 | S. cerevisiae deletion strains, locus YCL029C, strain bik1, stronger effect = lower value 1.01 | S. cerevisiae deletion strains, locus YDL035C, strain GPR1, stronger effect = lower value 1.02 | S. cerevisiae deletion strains, locus YDL074C, strain BRE1, stronger effect = lower value 0.978 | S. cerevisiae deletion strains, locus YDL101C, strain DUN1, stronger effect = lower value 1 | S. cerevisiae deletion strains, locus YDL134C, strain PPH21, stronger effect = lower value 1 | S. cerevisiae deletion strains, locus YDL185W, strain tfp1, stronger effect = lower value 1.01 | S. cerevisiae deletion strains, locus YDL192W, strain arf1, stronger effect = lower value 1.01 | S. cerevisiae deletion strains, locus YDR101C, strain arx1, stronger effect = lower value 1.01 | S. cerevisiae deletion strains, locus YDR150W, strain NUM1, stronger effect = lower value 0.997 | S. cerevisiae deletion strains, locus YDR162C, strain NBP2, stronger effect = lower value 0.983 | S. cerevisiae deletion strains, locus YDR318W, strain mcm21, stronger effect = lower value 1.03 | S. cerevisiae deletion strains, locus YDR388W, stronger effect = lower value 1 | S. cerevisiae deletion strains, locus YDR502C, strain sam2, stronger effect = lower value 0.999 | S. cerevisiae deletion strains, locus YEL061C, strain CIN8, stronger effect = lower value 1 | S. cerevisiae deletion strains, locus YER110C, stronger effect = lower value 1.01 | S. cerevisiae deletion strains, locus YER155C, strain BEM2, stronger effect = lower value 1 | S. cerevisiae deletion strains, locus YER167W, strain BCK2, stronger effect = lower value 1.03 | S. cerevisiae deletion strains, locus YGL078C, strain dbp3, stronger effect = lower value 0.984 | S. cerevisiae deletion strains, locus YGL086W, strain mad1, stronger effect = lower value 1.02 | S. cerevisiae deletion strains, locus YGL248W, strain PDE1, stronger effect = lower value 1.01 | S. cerevisiae deletion strains, locus YGR078C, strain PAC10, stronger effect = lower value 1 | S. cerevisiae deletion strains, locus YGR135W, strain pre9, stronger effect = lower value 0.988 | S. cerevisiae deletion strains, locus YGR229C, strain SMI1, stronger effect = lower value 0.981 | S. cerevisiae deletion strains, locus YGR252W, strain gcn5, stronger effect = lower value 1.01 | S. cerevisiae deletion strains, locus YHR030C, strain SLT2, stronger effect = lower value 1.01 | S. cerevisiae deletion strains, locus YHR079C, strain IRE1 (second series), stronger effect = lower value 1.02 | S. cerevisiae deletion strains, locus YHR094C, strain hxt1, stronger effect = lower value 1.01 | S. cerevisiae deletion strains, locus YHR129C, strain ARP1, stronger effect = lower value 1.01 | S. cerevisiae deletion strains, locus YHR200W, strain rpn10, stronger effect = lower value 1.01 | S. cerevisiae deletion strains, locus YIL066C, strain RNR3, stronger effect = lower value 1.01 | S. cerevisiae deletion strains, locus YIL073C, strain SPO22, stronger effect = lower value 1.07 | S. cerevisiae deletion strains, locus YIL125W, strain kgd1, stronger effect = lower value 1 | S. cerevisiae deletion strains, locus YIR030C, strain dcg1, stronger effect = lower value 1.02 | S. cerevisiae deletion strains, locus YJL095W, strain BCK1, stronger effect = lower value 0.994 | S. cerevisiae deletion strains, locus YJL134W, strain LCB3, stronger effect = lower value 1.01 | S. cerevisiae deletion strains, locus YJL168C, strain set2, stronger effect = lower value 1.01 | S. cerevisiae deletion strains, locus YJL187C, strain SWE1 (second series), stronger effect = lower value 0.998 | S. cerevisiae deletion strains, locus YJR043C, strain POL32, stronger effect = lower value 1.04 | S. cerevisiae deletion strains, locus YJR075W, strain HOC1, stronger effect = lower value 0.974 | S. cerevisiae deletion strains, locus YKL009W, strain mrt4, stronger effect = lower value 0.996 | S. cerevisiae deletion strains, locus YKL068W, stronger effect = lower value 0.995 | S. cerevisiae deletion strains, locus YKL085W, strain MDH1 (second series), stronger effect = lower value 1 | S. cerevisiae deletion strains, locus YKL085W, strain MDH1, stronger effect = lower value 1 | S. cerevisiae deletion strains, locus YKL190W, strain CNB1, stronger effect = lower value 1.01 | S. cerevisiae deletion strains, locus YKR001C, strain vps1, stronger effect = lower value 1.02 | S. cerevisiae deletion strains, locus YLR039C, strain RIC1, stronger effect = lower value 1.04 | S. cerevisiae deletion strains, locus YLR058C, strain SHM2, stronger effect = lower value 1.01 | S. cerevisiae deletion strains, locus YLR102C, strain apc9, stronger effect = lower value 1.02 | S. cerevisiae deletion strains, locus YLR262C, strain YPT6, stronger effect = lower value 0.988 | S. cerevisiae deletion strains, locus YLR268W, strain sec22, stronger effect = lower value 0.988 | S. cerevisiae deletion strains, locus YLR330W, strain CHS5, stronger effect = lower value 1 | S. cerevisiae deletion strains, locus YLR342W, strain FKS1 (second series), stronger effect = lower value 1.07 | S. cerevisiae deletion strains, locus YLR371W, strain rom2, stronger effect = lower value 1.02 | S. cerevisiae deletion strains, locus YLR418C, strain cdc73, stronger effect = lower value 0.979 | S. cerevisiae deletion strains, locus YML016C, strain PPZ1, stronger effect = lower value 1 | S. cerevisiae deletion strains, locus YML032C, strain rad52, stronger effect = lower value 1.03 | S. cerevisiae deletion strains, locus YML124C, strain tub3, stronger effect = lower value 1.01 | S. cerevisiae deletion strains, locus YMR078C, strain ctf18, stronger effect = lower value 1.02 | S. cerevisiae deletion strains, locus YMR223W, strain ubp8, stronger effect = lower value 1.03 | S. cerevisiae deletion strains, locus YMR263W, strain SAP30, stronger effect = lower value 0.991 | S. cerevisiae deletion strains, locus YMR307W, strain GAS1, stronger effect = lower value 1.05 | S. cerevisiae deletion strains, locus YNL067W, strain RPL9B, stronger effect = lower value 0.988 | S. cerevisiae deletion strains, locus YNL128W, strain TEP1, stronger effect = lower value 0.977 | S. cerevisiae deletion strains, locus YNL153C, strain GIM3, stronger effect = lower value 0.995 | S. cerevisiae deletion strains, locus YNL233W, strain BNI4, stronger effect = lower value 0.99 | S. cerevisiae deletion strains, locus YNL250W, strain rad50, stronger effect = lower value 1.01 | S. cerevisiae deletion strains, locus YNL271C, strain bni1, stronger effect = lower value 1.01 | S. cerevisiae deletion strains, locus YNL298W, strain CLA4, stronger effect = lower value 1.02 | S. cerevisiae deletion strains, locus YNL307C, strain MCK1, stronger effect = lower value 1.05 | S. cerevisiae deletion strains, locus YNL322C, strain KRE1, stronger effect = lower value 1.01 | S. cerevisiae deletion strains, locus YNR052C, strain pop2, stronger effect = lower value 1.02 | S. cerevisiae deletion strains, locus YOL006C, strain TOP1, stronger effect = lower value 1.06 | S. cerevisiae deletion strains, locus YOL012C, strain htz1 0.852 | S. cerevisiae deletion strains, locus YOL147C, strain pex11, stronger effect = lower value 0.999 | S. cerevisiae deletion strains, locus YOR061W, strain CKA2, stronger effect = lower value 1 | S. cerevisiae deletion strains, locus YOR069W, strain VPS5, stronger effect = lower value 1.01 | S. cerevisiae deletion strains, locus YOR136W, strain idh2, stronger effect = lower value 1.02 | S. cerevisiae deletion strains, locus YOR144C, strain elg1, stronger effect = lower value 1 | S. cerevisiae deletion strains, locus YOR184W, strain ser1, stronger effect = lower value 1.06 | S. cerevisiae deletion strains, locus YOR316C, strain cot1, stronger effect = lower value 1.01 | S. cerevisiae deletion strains, locus YPL055C, strain LGE1, stronger effect = lower value 0.946 | S. cerevisiae deletion strains, locus YPL241C, strain CIN2, stronger effect = lower value 1 | S. cerevisiae deletion strains, locus YPR119W, strain clb2, stronger effect = lower value 1.01 | S. cerevisiae deletion strains, locus YPR141C, strain kar3, stronger effect = lower value 1.01 | S. cerevisiae deletion strains, locus YPR163C, strain tif3, stronger effect = lower value 1.01 | S. cerevisiae deletion strains, locus YPR167C, strain met16, stronger effect = lower value 1.01 | S. cerevisiae deletion strains, strain wtn01, stronger effect = lower value 0.997 | S. cerevisiae strains, strain wild type, stronger effect = lower value 1.02
